Measured values taken from PubChem BioAssay.
Active and inactive are the calls of the source.

Experiments:
[1] = system: PRMT1 (protein arginine N-methyltransferase 1); assay: small molecules binding arginine methyltransferase PRMT1 – biochemical, small-molecule microarray, 635 nm fluorescence, primary screen (AID 1088); details: higher = more signal;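 further: binding of Prmt1 protein to compounds spotted on small-molecule microarray slides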
[2] = growth effects on S. cerevisiae YJM789 – YJM789 clinical isolate, OD600, 24 h, basal, primary screen (AID 1089); details: higher = more signal, called active from +8 up or from −8 down;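 further: growth of clinical yeast isolate S. cerevisiae YJM 789 seeded 1000 cells per well; test concentration not given here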
[3] = S. pombe growth modifiers, basal conditions – strain 972, OD600, 24 h, no modulator, primary screen (AID 1090);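 further: basal condition with compound alone and no growth modifier present; test concentration not given here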; details: S. pombe 972 growth, higher = more signal, called active from +8 up or from −8 down
[4] = budding yeast growth modifiers under rapamycin – strain BY4716, OD600, 96 h, primary screen (AID 1091); further: test concentration not given here; details: S. cerevisiae BY4716 + rapamycin, higher = more signal, called active from +8 up or from −8 down
[5] = molecular target: Torsin-1A-interacting protein 2 (Homo sapiens) (UniProt Q8NFQ8); assay: small molecules binding lysate-expressed LULL1 – cell lysate, human LULL1 lysate, 635/667 nm fluorescence, primary screen (AID 1092); details: small-molecule microarray, hLULL1 lysate binding, 635 nm fluorescence; higher = more signal;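 further: probe is lysate of COS7 cells overexpressing human LULL1; score merges per-feature 667 nm fluorescence with signal-to-noise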
Chain of Torsin-1A-interacting protein 2 (Homo sapiens) (Q8NFQ8 whole entry, looked up): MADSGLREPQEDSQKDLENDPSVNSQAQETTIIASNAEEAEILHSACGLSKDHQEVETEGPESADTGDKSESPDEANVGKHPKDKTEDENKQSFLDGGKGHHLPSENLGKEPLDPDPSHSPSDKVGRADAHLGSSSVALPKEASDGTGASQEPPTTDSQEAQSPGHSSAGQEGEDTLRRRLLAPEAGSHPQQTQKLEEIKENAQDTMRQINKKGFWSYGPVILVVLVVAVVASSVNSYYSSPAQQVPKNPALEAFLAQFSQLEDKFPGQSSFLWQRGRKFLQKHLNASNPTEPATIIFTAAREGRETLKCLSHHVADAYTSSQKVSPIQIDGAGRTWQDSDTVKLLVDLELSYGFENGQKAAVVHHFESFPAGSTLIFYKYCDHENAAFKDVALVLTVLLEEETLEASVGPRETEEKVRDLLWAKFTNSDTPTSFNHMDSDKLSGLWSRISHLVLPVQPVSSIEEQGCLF

[6] = optical density change of DRC41 E. coli – strain DRC41, OD650, 24 h, E. coli filamentation project, primary screen (AID 1093);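 further: MC1000 strain lacking acrAB efflux and sulA so SOS filamentation is blocked; test concentration not given here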; details: E. coli DRC41 growth, higher = more signal, called active from +8 up or from −8 down
[7] = probe aLefty2 binding to arrayed compounds – biochemical, biotinylated probe, 635/667 nm fluorescence, primary screen (AID 1094); details: small-molecule microarray, higher = more signal;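 further: score merges spot fluorescence near 667 nm with spot signal-to-noise ratio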
[8] = system: Noggin (protein binding on small-molecule microarray); assay: small molecules binding Noggin protein – biochemical, 635/667 nm fluorescence, primary screen (AID 1095); details: 635 nm fluorescence, higher = more signal;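 further: score merges 667 nm feature fluorescence with signal to noise over triplicate slides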
[9] = molecular target: Neurogenic locus notch homolog protein 3 (Homo sapiens) (UniProt Q9UM47); assay: small molecules binding NOTCH3 protein – biochemical, 635/667 nm fluorescence, primary screen (AID 1096); details: small-molecule microarray, 635 nm fluorescence, higher = more signal
Chain of Neurogenic locus notch homolog protein 3 (Homo sapiens) (Q9UM47 whole entry, looked up): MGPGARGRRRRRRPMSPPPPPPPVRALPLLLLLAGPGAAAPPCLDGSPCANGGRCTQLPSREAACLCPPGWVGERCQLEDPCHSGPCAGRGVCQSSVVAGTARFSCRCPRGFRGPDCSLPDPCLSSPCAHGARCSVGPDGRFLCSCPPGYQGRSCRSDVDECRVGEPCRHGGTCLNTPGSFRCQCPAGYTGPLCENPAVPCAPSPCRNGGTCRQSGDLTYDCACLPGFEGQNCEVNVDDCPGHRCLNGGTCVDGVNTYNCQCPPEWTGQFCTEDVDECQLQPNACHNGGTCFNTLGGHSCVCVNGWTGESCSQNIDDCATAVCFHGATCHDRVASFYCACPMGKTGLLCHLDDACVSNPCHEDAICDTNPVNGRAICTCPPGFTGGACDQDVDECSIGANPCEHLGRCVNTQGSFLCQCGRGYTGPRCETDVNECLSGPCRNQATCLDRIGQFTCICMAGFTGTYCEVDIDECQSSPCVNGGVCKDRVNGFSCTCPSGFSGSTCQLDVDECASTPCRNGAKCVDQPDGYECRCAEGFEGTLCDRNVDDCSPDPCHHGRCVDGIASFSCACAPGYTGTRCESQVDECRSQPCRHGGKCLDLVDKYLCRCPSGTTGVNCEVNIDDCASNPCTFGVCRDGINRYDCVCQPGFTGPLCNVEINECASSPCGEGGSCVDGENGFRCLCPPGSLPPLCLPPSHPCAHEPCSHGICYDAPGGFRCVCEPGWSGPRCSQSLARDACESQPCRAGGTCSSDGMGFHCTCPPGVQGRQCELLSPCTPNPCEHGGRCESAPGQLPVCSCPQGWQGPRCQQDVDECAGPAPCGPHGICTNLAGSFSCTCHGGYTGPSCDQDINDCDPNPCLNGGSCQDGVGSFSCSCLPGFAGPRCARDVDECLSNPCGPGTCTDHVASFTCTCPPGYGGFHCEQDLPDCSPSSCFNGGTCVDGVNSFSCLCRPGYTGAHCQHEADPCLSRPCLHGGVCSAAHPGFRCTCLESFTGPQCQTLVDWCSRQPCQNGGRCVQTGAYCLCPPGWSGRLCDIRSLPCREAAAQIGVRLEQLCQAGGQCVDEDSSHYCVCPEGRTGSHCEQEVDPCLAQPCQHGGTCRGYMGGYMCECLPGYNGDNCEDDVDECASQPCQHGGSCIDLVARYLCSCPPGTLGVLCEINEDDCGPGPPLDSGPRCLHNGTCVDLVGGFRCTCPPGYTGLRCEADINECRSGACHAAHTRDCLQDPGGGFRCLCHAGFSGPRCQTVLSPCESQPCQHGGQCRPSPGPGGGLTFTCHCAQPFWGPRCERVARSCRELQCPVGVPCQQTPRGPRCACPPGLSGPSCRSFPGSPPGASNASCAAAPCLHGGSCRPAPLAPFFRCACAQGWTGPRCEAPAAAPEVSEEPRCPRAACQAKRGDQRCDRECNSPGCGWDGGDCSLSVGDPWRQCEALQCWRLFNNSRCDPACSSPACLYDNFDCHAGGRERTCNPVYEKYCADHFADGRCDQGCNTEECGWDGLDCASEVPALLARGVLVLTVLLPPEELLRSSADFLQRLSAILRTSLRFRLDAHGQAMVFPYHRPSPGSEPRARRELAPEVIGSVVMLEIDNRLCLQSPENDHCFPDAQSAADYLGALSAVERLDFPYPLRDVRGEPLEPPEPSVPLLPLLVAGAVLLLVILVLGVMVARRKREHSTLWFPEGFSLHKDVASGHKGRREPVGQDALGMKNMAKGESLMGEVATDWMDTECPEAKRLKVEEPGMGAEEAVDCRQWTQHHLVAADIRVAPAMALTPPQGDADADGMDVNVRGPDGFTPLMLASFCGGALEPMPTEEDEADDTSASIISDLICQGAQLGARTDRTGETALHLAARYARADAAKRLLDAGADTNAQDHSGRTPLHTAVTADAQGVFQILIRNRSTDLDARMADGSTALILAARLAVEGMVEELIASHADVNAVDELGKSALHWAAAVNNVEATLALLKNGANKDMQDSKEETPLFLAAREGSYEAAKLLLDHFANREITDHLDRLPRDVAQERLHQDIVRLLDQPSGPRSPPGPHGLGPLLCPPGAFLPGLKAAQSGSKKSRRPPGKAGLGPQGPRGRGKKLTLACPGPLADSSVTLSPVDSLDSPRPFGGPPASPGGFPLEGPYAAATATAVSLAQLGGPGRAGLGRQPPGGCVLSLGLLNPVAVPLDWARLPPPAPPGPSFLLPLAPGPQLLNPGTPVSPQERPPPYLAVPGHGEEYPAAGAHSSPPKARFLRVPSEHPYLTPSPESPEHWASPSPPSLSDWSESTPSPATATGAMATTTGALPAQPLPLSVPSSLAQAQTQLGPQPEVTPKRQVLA

[10] = probe aEGFR binding to arrayed compounds – biochemical, biotinylated probe, 635/667 nm fluorescence, primary screen (AID 1097); details: small-molecule microarray, higher = more signal;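 further: probe is a biotinylated anti-EGFR antibody binding compounds printed on slides; score combines fluorescence near 667 nm and signal to noise of each spot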

SMILES | composite z-score [1] | z-score [2] | z-score [3] | z-score [4] | composite z-score [5] | z-score [6] | composite z-score [7] | composite z-score [8] | composite z-score [9] | composite z-score [10]
COc1ccc(O[C@H]2C=C[C@@H](c3ccccc3)O[C@@H]2COC(=O)CCC(C)=NO[C@H](C)c2cn([C@@H]3COC[C@H]3O)nn2)cc1 | 1.53 | -0.88 (inactive) | -0.757 (inactive) | -0.56 (inactive) | 0.146 | 0.508 (inactive) | -0.181 | 0.525 | 0.942 | -0.148
C=CCNC(=O)[C@H]1[C@@H]2C(=O)O[C@@H](c3ccccc3)[C@@H](c3ccccc3)N2[C@@H](c2ccc(O)cc2)[C@]12C(=O)N(C(=O)OCCOC)c1ccc(C#CC3=CCCCC3)cc12 | 1.54 | 0.576 (inactive) | 0.111 (inactive) | 1.12 (inactive) | 3.14 | 0.111 (inactive) | 0.862 | 1.78 | 1 | -0.21
CCN(CC)c1ccc(N2CC=CC34O[C@@H]5/C=C\CCC(C)OC(=O)C5[C@H]3C(=O)N(CCCO)[C@@H]4C2=O)cc1 (stereo not given in full) | -1 | 0.664 (inactive) | -0.0895 (inactive) | 0.928 (inactive) | 0.964 | 0.0591 (inactive) | -0.143 | -0.686 | -0.397 | -0.27
C=CC[C@@H]1C=C[C@H](ON=C2c3cc(OC)ccc3O[C@H](c3cccc(OC)c3)[C@H]2O)[C@@H](CO)O1 | -0.524 | -0.39 (inactive) | -0.851 (inactive) | -1.42 (inactive) | 0.813 | 0.686 (inactive) | -0.233 | -0.0543 | 0.0033 | -0.133
O=C1[C@H]2[C@H]3[C@H](O)[C@H](O)CC(=NOCc4ccccc4)[C@H]3CC[C@H]2C(=O)N1C[C@@H]1CCCO1 | -0.107 | -0.139 (inactive) | 0.531 (inactive) | -0.351 (inactive) | 0.78 | 0.0096 (inactive) | -0.238 | 0.322 | 0.48 | -0.123
CC(C)NC(=O)[C@@]1(c2ccc([N+](=O)[O-])cc2)CC(=O)N(CC23CC4CC(CC(C4)C2)C3)[C@@H]1c1ccc(CO)cc1I | 1.52 | 0.151 (inactive) | 0.168 (inactive) | 5.83 (inactive) | 2.53 | -0.525 (inactive) | 0.448 | 0.176 | 0.341 | 0.0743
CN(C)CCCNC(=O)[C@@H]1c2ccccc2C(=O)N(Cc2ccccc2)[C@H]1c1ccc(CO)cc1 | 0.0881 | 0.115 (inactive) | -0.699 (inactive) | -0.848 (inactive) | 0.282 | 0.442 (inactive) | 0.555 | -0.848 | -1.21 | 0.259
CN1C(=O)C2C=CC(C(O)c3ccc(Br)cc3)N(N(c3ccccc3)c3ccccc3)C2C1=O (stereo not given) | 0.289 | 0.351 (inactive) | 1.27 (inactive) | 2.27 (inactive) | 1.94 | -1.24 (inactive) | 0.238 | -0.482 | 0.585 | 0.146
